# Inconclusive results are not listed. Entries that show only a call come without a potency. Calls of active or inactive are those of the source. Unless noted, calls follow the shape of the dose curve; as a rule, active = well fitted curve in the direction sought with a large enough effect; inconclusive = small, poorly fitted or top-dose-only effect, or another doubt; inactive = no such curve, though single readings can be large; an effect the other way counts as inactive or inconclusive.
# Assays:
# [1] = molecular target: Calcium and integrin-binding protein 1 (Homo sapiens) (UniProt Q99828); assay: Primary qHTS for Identification of Calcium Integrin Binding Protein 1 (CIB1) Competitor (AID 1508620);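 also: GST tagged CIB1 binding a fluorescein labelled alphaIIb integrin peptide tracer; top concentration of the series differs between compounds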
# Method in brief: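 Fluorescence polarization competition: CIB1-GST (1 uM final) preincubated with compound 15 min at room temperature, then FITC-labeled alphaIIb peptide (100 nM final) added for another 15 min. Polarization read at Ex 480/Em 540.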
# [2] = Confirmatory qHTS for small molecule stabilizers of the endoplasmic reticulum resident proteome: Secreted ER Calcium Modulated Protein (SERCaMP) assay (AID 1508628); also: potency is read from the fitted curve at half-maximal effect; nearly all actives have a fitted effect of over 40% in size
# Method in brief: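 GLuc-SERCaMP-expressing SH-SY5Y cells, pretreated 16 h with compound, are challenged with thapsigargin to empty ER calcium stores; after 4 h, coelenterazine is added directly to the medium and luminescence is imaged.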
# [3] = NCATS anti-infectives library activity on HEK293 viability as a counter-qHTS vs the C. elegans viability qHTS (AID 1745854)
# Method in brief: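 CellTiter-Glo luminescence, read on a CCD imager, scored viability of HEK293 cells after 24 hr compound exposure at 37C. Library tested in several concentrations, 1:5 steps, up to 41.7 uM; digitonin served as control.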
# [4] = molecular target: Lysosomal acid glucosylceramidase (Homo sapiens) (UniProt P04062); assay: Glucocerebrosidase-p2 (AID 348; in the data active = potency below about 10 µM; also: potency is read from the fitted curve at half-maximal effect); conditions: purified GBA, blue fluorogenic substrate, 40 min
# Method in brief: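 Normal human glucocerebrosidase (0.2 nM) with blue fluorogenic substrate (80 uM final) in citrate/phosphate pH 5.9 with 10mM sodium taurocholate, 0.01% tween-20; 40 min RT, NaOH/glycine stop; fluorescence Ex 365/Em 440; AC50 from a titration from 0.6 nM upwards.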
# [5] = AP1 Signaling Pathway (AID 357; active = well fitted curve in either direction with a large enough effect, not every such curve was filed as active;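 also: ME-180 reporter cells stimulated with EGF at its EC50 level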); conditions: ME-180 AP-1-bla reporter, EGF-induced, beta-lactamase ratio, 5 h; at 7.69 µM (top of the series) unless noted
# Method in brief: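 Titration-series screen for positive or negative modulators of EC50 EGF-induced signaling in ME-180 cells carrying an AP-1-driven beta-lactamase reporter. After 5 hours at 37 degrees Celsius, CCF4 460nm/530nm emission ratio gave %Activity; AC50 values derived.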
# [6] = molecular target: Cytochrome P450 1A2 (Homo sapiens) (UniProt P05177); assay: p450-cyp1a2 (AID 410; calls by dose curve; also: potency is read from the fitted curve at half-maximal effect)
# Method in brief: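 20nM CYP1A2, 100uM Luciferin-ME (=Km), 100mM KPO4; cpd 10 min RT; +NADPH regen, 60 min RT; stop/detect 20 min; luminescence. Normalized to furafylline 57 uM = full inhibition.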
# [7] = NFAT Signaling Pathway (AID 444; active = well fitted curve in either direction with a large enough effect, not every such curve was filed as active;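 also: carbachol stimulus at about its EC50 of 1 µM final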); conditions: Jurkat NFAT-bla M1, carbachol, beta-lactamase ratio, 5 h; at 7.69 µM (top of the series) unless noted
# Method in brief: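 Jurkat cells carrying an NFAT-driven β-lactamase reporter and co-transfected muscarinic M1 receptor were treated with compound plus carbachol (1 uM final, an EC50 level) for 5 h at 37 °C. CCF4 loading followed for 1 h at RT; 460/530 nm ratio gave %activity.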
# [8] = Stat Signaling Pathway (AID 446; active = well fitted curve in either direction with a large enough effect, not every such curve was filed as active;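 also: ME-180 cervical cancer cells given 40 pM IL-6 alongside compound; SIE-controlled beta-lactamase reporter measured as 460/530 nm FRET emission ratio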); conditions: ME-180 (cervical carcinoma) SIE beta-lactamase reporter, IL-6 stimulated, 5 h; at 7.69 µM (top of the series) unless noted
# Method in brief: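 Normalization used AC90 stimulation (300 pM IL-6) and AC90 inhibition (125 nM pan-JAK inhibitor at 40 pM IL-6). The underlying signal is SIE-driven beta-lactamase in ME-180 cells after 5 h IL-6 exposure with compound.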
# [9] = molecular target: Glucocorticoid receptor (Homo sapiens) (UniProt P04150); assay: GR-GFP Redistribution (AID 450;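 active = compounds whose dose series gives a full or clear partial fitted curve of increased nuclear translocation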; also: potency is read from the fitted curve at half-maximal effect); conditions: U2OS GR-GFP nuclear translocation, laser cytometry, 2 h
# [10] = molecular target: Glucocorticoid receptor (Homo sapiens) (UniProt P04150); assay: GR-EFC Redistribution (AID 451; calls by dose curve; also: potency is read from the fitted curve at half-maximal effect); conditions: CHO-K1 GR-EFC translocation, beta-gal luminescence, 2 h
# Method in brief: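 CHO-K1 cells stably expressing nuclear-localized β-gal enzyme acceptor and GR fused C-terminally to the enzyme donor fragment; ligand-driven nuclear translocation restores β-gal by complementation. Compounds titrated up to 46 uM final, 2 h at 37 °C; luminescence read.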
# [11] = molecular target: Mitogen-activated protein kinase 10 (Mus musculus) (UniProt Q61831); assay: JNK3 AlphaScreen Assay (AID 530; active = well fitted curve in either direction with a large enough effect, not every such curve was filed as active;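 also: kinase came from lysate of stimulated human HepG2 cells; signal reports phosphorylation of biotinylated GST-cJun 1-79 at Ser73 with 10 µM ATP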)
# Method in brief: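 Biotinylated GST-cJun(1-79) served as substrate for JNK3 in HepG2 lysates stimulated with IL-1beta and TNF-alpha. ATP was 10 uM final, pH 7.6. Ser73 phosphorylation was quantified by AlphaScreen (680 nm excitation).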
# [12] = molecular target: 3',5'-cyclic-AMP phosphodiesterase 4B (Homo sapiens) (UniProt Q07343); assay: qHTS Assay for Inhibitors of PDE-IV (AID 607; active = well fitted activation curve with a large enough effect in the main read-out, with a control signal flat, not every such curve was filed as active)
# Method in brief: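 HEK293 ACTOne cells with CNG channel (1000/well), endogenous PDE4; membrane potential dye, compounds up to 22.9 uM final. Fluorescence Ex 535/Em 590; RO 20-1724 (100 uM final) as reference.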
# [13] = molecular target: Cytochrome P450 2D6 (Homo sapiens) (UniProt P10635); assay: qHTS Assay for Inhibitors and Substrates of Cytochrome P450 2D6 (AID 891); also: potency is read from the fitted curve at half-maximal effect; nearly all actives have a fitted effect of over 60% in size
# Method in brief: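 Luminescent read-out of luciferin formed by 5 nM human CYP2D6 demethylating 30 uM Luciferin-ME EGE (Km level) over 60 min at room temperature after NADPH regeneration addition. Data normalized to full inhibition by 1.43 uM quinidine.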
# [14] = Confirmation and Secondary Assay for Modulators of Hemoglobin Beta Chain Splicing at IVS2 654 locus (AID 910);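 also: per-well total GFP intensity by laser scanning cytometry after 2-day treatment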
# Method in brief: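 HeLa cells stably carrying EGFP interrupted by mutant beta-globin IVS2-654 intron (CMV-driven) were treated with compound for 2 days at 37C; corrected splicing was scored as total peak GFP intensity per well (488 nm excitation, 500-520 nm emission).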
# [15] = Confirmation and Secondary Assay for Modulators of Hemoglobin Beta Chain Splicing at IVS2 705 locus (AID 930);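 also: HeLa cells stably expressing the EGFP-705 splicing reporter; GFP fluorescence per well restored by corrected splicing of the IVS2-705 intron in EGFP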
# Method in brief: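 Fluorescence gain (488 nm laser, 500-520 nm PMT) reflects restored correct splicing of a mutant IVS2-705 intron inside EGFP in stably transfected HeLa cells after 2-day compound treatment.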
# [16] = qHTS Assay for Lipid Storage Modulators (AID 1519; calls by dose curve); conditions: Drosophila S3 cells, BODIPY lipid droplet/cell ratio, laser cytometry, cells loaded with oleic acid; for activity change, negative = inhibition: at 57.5 µM (top of the series)
# Method in brief: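 Cells seeded at 5,000 per well were treated with compounds over a concentration series and loaded with oleic acid (400 uM, as added). Lipid droplet fluorescence (488 nm excitation, 500-530 nm channel) was read by laser-scanning cytometry and normalized to 20 uM Triacsin C.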
# [17] = molecular target: Ubiquitin carboxyl-terminal hydrolase 1 (Homo sapiens) (UniProt O94782); assay: Inhibitors of USP1/UAF1: Pilot qHTS (AID 504865);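 also: rhodamine fluorescence freed from ubiquitin-rhodamine substrate followed over time; top concentration of the series differs between compounds; nearly all actives have a fitted effect of over 35% in size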
# Method in brief: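 Enzyme-free wells gave the negative control, while test wells held 1nM USP1/UAF1 preincubated with compound for 15 min at room temperature. Ub-Rho at 150nM final started the reaction, and fluorescence at 480/540 nm was recorded kinetically.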
# [18] = Primary qHTS for small molecule stabilizers of the endoplasmic reticulum resident proteome: Secreted ER Calcium Modulated Protein (SERCaMP) assay (AID 1508630)
# Method in brief: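 The SH-SY5Y reporter protocol was run at 3 concentrations up to 38.3 uM (primary) or 11 concentrations (follow-up): 16 h compound, 100 nM thapsigargin for 4 h, then extracellular luciferase luminescence.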
# [19] = molecular target: Cytochrome P450 3A4 (Homo sapiens) (UniProt P08684); assay: qHTS Assay for Inhibitors and Substrates of Cytochrome P450 3A4 (AID 884); also: potency is read from the fitted curve at half-maximal effect; nearly all actives have a fitted effect of over 50% in size
# Method in brief: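 Luminescent readout of luciferin produced by CYP3A4 (20 nM) dealkylation of Luciferin-PPXE, 25 uM (its KM). NADPH-driven reaction ran 60 min at RT after 10 min compound preincubation; data scaled to 57 uM ketoconazole as 100% inhibition.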
# [20] = molecular target: Cytochrome P450 3A4 (Homo sapiens) (UniProt P08684); assay: qHTS Assay for Activators of Cytochrome P450 3A4 (AID 885); also: nearly all actives have a fitted effect of over 65% in size
# Method in brief: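 Human CYP3A4 dealkylates Luciferin-PPXE to luciferin, which luciferase detection converts to light. Substrate was at its KM (25uM), buffer 200mM KPO4, reaction 60 min at RT.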
# [21] = measured here: cell count channel max response
# [22] = measured here: lipid channel max response
# Chain of Calcium and integrin-binding protein 1 (Homo sapiens) (Q99828 whole entry, looked up): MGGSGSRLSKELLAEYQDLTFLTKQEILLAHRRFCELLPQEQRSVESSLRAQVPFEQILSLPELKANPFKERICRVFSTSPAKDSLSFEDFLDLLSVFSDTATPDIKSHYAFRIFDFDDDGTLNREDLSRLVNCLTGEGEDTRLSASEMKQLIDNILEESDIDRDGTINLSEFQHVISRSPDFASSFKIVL
# Chain of Glucocorticoid receptor (Homo sapiens) (P04150 whole entry, looked up, the tested form may be a part): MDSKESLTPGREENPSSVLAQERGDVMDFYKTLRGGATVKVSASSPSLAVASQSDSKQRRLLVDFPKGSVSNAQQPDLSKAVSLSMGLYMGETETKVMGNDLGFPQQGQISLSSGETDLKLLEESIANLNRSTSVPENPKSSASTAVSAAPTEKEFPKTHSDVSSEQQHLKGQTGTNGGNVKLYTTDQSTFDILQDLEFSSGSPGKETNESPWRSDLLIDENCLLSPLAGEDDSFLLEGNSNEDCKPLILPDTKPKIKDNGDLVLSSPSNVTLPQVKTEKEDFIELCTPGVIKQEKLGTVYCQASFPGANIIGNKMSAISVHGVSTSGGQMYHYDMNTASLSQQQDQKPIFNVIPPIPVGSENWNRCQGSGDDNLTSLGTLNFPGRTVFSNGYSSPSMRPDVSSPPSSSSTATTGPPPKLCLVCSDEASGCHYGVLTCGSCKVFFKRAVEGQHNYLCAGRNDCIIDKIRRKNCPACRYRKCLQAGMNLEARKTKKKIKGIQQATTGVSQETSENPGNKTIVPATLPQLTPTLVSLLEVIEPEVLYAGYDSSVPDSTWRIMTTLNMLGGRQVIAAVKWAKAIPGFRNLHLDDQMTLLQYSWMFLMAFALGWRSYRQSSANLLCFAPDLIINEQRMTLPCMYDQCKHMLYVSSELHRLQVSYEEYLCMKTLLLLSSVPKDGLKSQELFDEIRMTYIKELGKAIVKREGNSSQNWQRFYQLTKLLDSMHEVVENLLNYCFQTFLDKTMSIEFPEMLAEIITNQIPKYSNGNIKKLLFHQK
# Chain of Cytochrome P450 1A2 (Homo sapiens) (P05177 whole entry, looked up): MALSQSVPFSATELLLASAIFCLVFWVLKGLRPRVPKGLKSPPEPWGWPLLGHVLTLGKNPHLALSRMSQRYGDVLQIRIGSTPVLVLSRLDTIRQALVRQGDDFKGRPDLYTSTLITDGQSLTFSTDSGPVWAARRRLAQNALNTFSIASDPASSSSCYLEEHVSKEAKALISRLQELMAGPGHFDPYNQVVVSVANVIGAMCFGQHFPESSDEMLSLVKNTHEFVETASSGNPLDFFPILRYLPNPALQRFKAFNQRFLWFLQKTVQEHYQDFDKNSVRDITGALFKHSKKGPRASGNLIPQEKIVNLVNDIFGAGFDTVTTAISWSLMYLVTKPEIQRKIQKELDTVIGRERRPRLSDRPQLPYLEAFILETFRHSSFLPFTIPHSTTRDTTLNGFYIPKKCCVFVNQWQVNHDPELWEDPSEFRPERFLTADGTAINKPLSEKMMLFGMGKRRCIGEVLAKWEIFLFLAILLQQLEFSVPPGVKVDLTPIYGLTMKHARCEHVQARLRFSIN
# Chain of Cytochrome P450 2D6 (Homo sapiens) (P10635 whole entry, looked up): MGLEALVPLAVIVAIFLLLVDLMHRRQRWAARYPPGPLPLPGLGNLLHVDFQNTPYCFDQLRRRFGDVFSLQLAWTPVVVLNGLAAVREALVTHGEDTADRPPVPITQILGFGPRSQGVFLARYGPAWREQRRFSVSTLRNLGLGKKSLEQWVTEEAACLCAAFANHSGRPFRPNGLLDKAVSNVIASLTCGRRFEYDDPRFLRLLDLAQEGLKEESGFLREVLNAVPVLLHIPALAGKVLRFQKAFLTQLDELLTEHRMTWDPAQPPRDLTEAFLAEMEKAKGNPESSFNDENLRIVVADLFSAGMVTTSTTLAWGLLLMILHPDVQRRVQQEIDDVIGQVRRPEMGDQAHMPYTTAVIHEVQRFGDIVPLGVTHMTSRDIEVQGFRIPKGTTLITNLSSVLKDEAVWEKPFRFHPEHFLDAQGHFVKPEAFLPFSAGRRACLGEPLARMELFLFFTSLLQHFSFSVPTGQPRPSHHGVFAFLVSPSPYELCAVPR
# Chain of Ubiquitin carboxyl-terminal hydrolase 1 (Homo sapiens) (O94782 whole entry, looked up): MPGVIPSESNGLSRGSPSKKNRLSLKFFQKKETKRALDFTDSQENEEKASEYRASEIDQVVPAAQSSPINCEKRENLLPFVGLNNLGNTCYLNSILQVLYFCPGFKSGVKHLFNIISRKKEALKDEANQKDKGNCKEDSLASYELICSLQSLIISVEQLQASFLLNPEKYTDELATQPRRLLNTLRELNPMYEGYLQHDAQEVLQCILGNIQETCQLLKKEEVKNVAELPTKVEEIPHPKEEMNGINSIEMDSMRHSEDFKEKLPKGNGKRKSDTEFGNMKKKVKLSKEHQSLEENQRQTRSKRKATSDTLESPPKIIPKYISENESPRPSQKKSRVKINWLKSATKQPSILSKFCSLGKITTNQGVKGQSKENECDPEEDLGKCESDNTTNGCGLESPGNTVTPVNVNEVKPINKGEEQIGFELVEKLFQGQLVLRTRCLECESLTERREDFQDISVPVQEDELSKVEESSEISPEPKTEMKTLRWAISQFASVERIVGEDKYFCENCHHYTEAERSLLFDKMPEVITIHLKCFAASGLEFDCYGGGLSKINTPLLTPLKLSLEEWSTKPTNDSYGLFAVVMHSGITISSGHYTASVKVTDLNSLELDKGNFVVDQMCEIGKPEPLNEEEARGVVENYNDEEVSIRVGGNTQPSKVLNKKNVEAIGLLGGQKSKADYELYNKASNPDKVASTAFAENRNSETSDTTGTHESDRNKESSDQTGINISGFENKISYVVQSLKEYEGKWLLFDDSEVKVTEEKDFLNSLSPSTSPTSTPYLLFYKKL
# Chain of Cytochrome P450 3A4 (Homo sapiens) (P08684 whole entry, looked up): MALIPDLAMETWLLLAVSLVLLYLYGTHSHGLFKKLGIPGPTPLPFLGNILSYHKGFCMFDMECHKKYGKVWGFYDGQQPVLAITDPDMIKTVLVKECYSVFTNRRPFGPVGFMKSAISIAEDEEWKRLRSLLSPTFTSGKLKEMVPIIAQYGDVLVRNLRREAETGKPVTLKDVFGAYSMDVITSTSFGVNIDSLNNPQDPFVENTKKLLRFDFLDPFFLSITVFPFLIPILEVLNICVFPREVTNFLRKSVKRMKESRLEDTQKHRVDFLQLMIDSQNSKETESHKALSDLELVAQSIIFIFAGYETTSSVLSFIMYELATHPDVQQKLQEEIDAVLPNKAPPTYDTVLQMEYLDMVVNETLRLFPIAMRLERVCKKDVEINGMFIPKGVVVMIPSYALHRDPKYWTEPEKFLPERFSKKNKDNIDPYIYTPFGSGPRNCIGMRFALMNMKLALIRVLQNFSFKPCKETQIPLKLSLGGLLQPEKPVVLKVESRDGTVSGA
# Chain of Lysosomal acid glucosylceramidase (Homo sapiens) (P04062 whole entry, looked up): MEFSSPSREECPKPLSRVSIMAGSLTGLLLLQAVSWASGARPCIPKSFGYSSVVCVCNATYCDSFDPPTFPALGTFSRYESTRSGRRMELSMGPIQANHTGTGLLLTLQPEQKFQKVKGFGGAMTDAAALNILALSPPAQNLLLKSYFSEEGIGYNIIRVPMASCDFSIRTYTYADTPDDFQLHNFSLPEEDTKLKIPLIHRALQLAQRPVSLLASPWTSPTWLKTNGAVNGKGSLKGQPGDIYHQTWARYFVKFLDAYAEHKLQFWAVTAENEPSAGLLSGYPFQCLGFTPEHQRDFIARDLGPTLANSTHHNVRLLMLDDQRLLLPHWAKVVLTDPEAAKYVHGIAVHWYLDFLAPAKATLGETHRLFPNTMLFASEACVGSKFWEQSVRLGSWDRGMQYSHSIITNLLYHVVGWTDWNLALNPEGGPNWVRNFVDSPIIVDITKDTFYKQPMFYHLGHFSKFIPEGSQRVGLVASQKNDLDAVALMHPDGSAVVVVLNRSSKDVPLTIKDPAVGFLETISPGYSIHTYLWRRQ
# Chain of 3',5'-cyclic-AMP phosphodiesterase 4B (Homo sapiens) (Q07343 whole entry, looked up): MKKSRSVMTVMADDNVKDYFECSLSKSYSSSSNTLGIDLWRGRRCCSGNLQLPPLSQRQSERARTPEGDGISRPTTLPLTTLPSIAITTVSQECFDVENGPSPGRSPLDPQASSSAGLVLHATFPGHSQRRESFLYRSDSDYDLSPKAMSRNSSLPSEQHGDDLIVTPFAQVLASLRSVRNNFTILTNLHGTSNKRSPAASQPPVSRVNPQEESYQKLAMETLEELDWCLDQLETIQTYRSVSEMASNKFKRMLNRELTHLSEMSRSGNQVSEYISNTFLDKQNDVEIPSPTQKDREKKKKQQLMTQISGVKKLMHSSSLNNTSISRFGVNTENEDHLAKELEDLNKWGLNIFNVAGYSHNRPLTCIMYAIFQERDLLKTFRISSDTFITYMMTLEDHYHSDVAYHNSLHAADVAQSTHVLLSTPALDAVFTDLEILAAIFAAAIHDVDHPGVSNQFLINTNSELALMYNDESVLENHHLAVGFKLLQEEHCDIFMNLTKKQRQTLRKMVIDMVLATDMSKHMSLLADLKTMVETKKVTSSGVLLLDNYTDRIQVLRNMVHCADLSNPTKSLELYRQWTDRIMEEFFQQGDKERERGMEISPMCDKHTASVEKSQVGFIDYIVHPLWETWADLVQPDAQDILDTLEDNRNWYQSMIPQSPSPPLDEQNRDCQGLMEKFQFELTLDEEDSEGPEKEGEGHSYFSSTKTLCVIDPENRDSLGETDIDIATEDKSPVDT
smiles,measurement,setting,value
NC(=O)C1CCN(c2nc(-c3cc4ccccc4o3)cs2)CC1,Potency,[1],inactive
Cc1ccnc(NC(=S)N2CCN(C)CC2)c1,Potency,[1],inactive
O=C(/C=C/c1ccc(Cl)cc1)Nc1cccc([S+](=O)([O-])Nc2ccccc2F)c1,Potency,[1],inactive
O=[S+]([O-])(c1ccc2c(c1)OCCO2)N1CCN([S+](=O)([O-])c2c(F)cc(F)cc2Br)CC1,Potency,[1],inactive
Cc1ccc(S(=O)(=O)NC(N)=NCCC[C@@H](NC(=O)CNC(=O)c2ccccc2)C(=O)Nc2cc(C(F)(F)F)ccc2Cl)cc1,Potency,[1],inactive
O=C(Nc1nnc(-c2ccncc2)s1)Nc1cccc2ccccc12,Potency,[1],inactive
Cc1cnc(NC(=O)c2cc(S(=O)(=O)N(C)C)ccc2N2CCCC2)s1,Potency,[1],inactive
same,Potency,[2],8.91 µM (active)
same,Potency,[3],inactive
Cc1c(P(=S)(c2ccccc2)c2ccccc2)[n+]2ccccc2n1CCCCCc1ccccc1,Potency,[1],inactive
Fc1ccc(Nc2nc(-c3ccnc(N4CCCCC4)c3)nc3ccccc23)cc1F,Potency,[1],inactive
COc1cccc(C2C(C#N)=C(NC(=O)NCc3ccccc3)Oc3ccc4ccccc4c32)c1 (stereo not given),Potency,[1],inactive
Cc1ccc(OCCn2c(CCNC(=O)C3CCOCC3)nc3ccccc32)cc1,Potency,[1],inactive
O=C1c2ccccc2C(=O)N1c1cc(=O)c2ccccc2[nH]1,Potency,[1],inactive
Cc1cccc2c1NC(=O)/C2=C/c1cc(Cl)c(O)c(Cl)c1,Potency,[1],inactive
N#CN1CCC(NS(=O)(=O)c2ccc(C(F)(F)F)cc2)C1 (stereo not given),Potency,[1],inactive
O=C(O)c1ccc2c(c1)C(=O)N([C@@H](C(=O)O)C(c1ccccc1)c1ccccc1)C2=O,Potency,[1],inactive
CC(=O)Nc1ccc(C(=O)Nc2ccc(-c3nc4ccccc4[nH]3)cc2)cc1,Potency,[1],inactive
O=S(=O)(NC1CCN(S(=O)(=O)c2c(F)cccc2F)C1)c1ccc2c(c1)OCCO2 (stereo not given),Potency,[1],inactive
O=C(Nc1nnc(COc2ccc(Cl)cc2)s1)c1cccs1,Potency,[1],inactive
CNc1cccc(S(=O)(=O)N2CCCN(S(=O)(=O)c3ccc4c(c3)OCCO4)CC2)c1,Potency,[1],inactive
Cn1cccc1CN=C1NC2=C(C(=O)CCC2)C(c2[nH]ncc2Cl)N1 (stereo not given),Potency,[1],inactive
Cc1cc(C)n2ncc(C(=O)NCC(C)C)c2n1,Potency,[1],inactive
Cn1nnnc1Sc1ncnc2scc(-c3cccs3)c12,Potency,[1],inactive
O=C(O)c1ccc2c(c1)C(=O)N([C@H](Cc1ccc(Cl)cc1)C(=O)O)C2=O,Potency,[1],inactive
Cc1cccc(-c2csc3ncnc(Sc4nnnn4C)c23)c1,Potency,[1],inactive
Cc1ccnc(NC(=S)N2CC3CN(c4cccc(C(F)(F)F)c4)CC3C2)c1 (stereo not given),Potency,[1],inactive
O=C(NC1CCCc2c1cnn2-c1ccc(F)cc1F)c1ccc(C2(C(F)(F)F)N=N2)cc1 (stereo not given),Potency,[1],inactive
Cn1nnnc1Sc1ncnc2scc(-c3cccc4ccccc34)c12,Potency,[1],inactive
COc1ccc2c(=O)n3nc(Nc4ccc5c(c4)CCC5)sc3nc2c1,Potency,[1],inactive
c1nc(N2CCNCC2)c2cc(-c3ccc4c(c3)OCO4)ccc2n1,Potency,[4],> 11.4 µM (inactive)
same,"activity change, negative = inhibition",[5],-9.83% (inactive)
same,Potency,[6],2 µM (active)
same,"activity change, negative = inhibition",[7],-0.53% (inactive)
same,"activity, negative = inhibition",[8],1.4% (inactive)
same,Potency,[9],> 46 µM (inactive)
same,Potency,[10],> 46 µM (inactive)
same,outcome,[11],inactive
same,Potency,[12],inactive
same,Potency,[13],2.51 µM (active)
same,outcome,[14],inactive
same,outcome,[15],inactive
same,"activity change, negative = inhibition",[16],13.1% (inactive)
same,max response,[16]; [21],9.51%
same,max response,[16]; [22],19.9%
same,Potency,[17],inactive
same,Potency,[1],inactive
same,Potency,[18],inactive
CN(Cc1ccco1)c1ncnc2ccc(-c3cccnc3)cc12,Potency,[4],> 11.4 µM (inactive)
same,Potency,[6],0.316 µM (active)
same,"activity, negative = inhibition",[8],-12.5% (inactive)
same,Potency,[9],> 46 µM (inactive)
same,Potency,[10],> 46 µM (inactive)
same,outcome,[11],inactive
same,Potency,[19],3.98 µM (active)
same,Potency,[20],inactive
same,Potency,[13],2 µM (active)
same,outcome,[14],inactive
same,outcome,[15],inactive
same,"activity change, negative = inhibition",[16],2.3% (inactive)
same,max response,[16]; [21],-8.64%
same,max response,[16]; [22],-5.56%
same,Potency,[17],inactive
same,Potency,[1],inactive
same,Potency,[18],inactive

# Reference: PubChem BioAssay (NCATS)
